The panel holds about 83,000 compounds, 20% with a hit somewhere; the sample as a whole holds those more often.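 Note: values are percent growth. 100 is the growth of untreated cells, values between 100 and 0 indicate rising inhibition; between -100 and 0 indicates cell death.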 The source made the active and inactive calls. The calls were made as follows: active = growth percent below 10; inactive = the rest.
Columns and labels:
Experiment in all cases: NCI-60 one-dose screen, 48 h (100 = growth as untreated, 0 = no growth, -100 = all killed)
[1] = tested on: HT29 colon; settings: 10 µM unless noted
[2] = tested on: SNB-75 CNS; settings: 10 µM unless noted
[3] = tested on: SNB-19 CNS; settings: 10 µM unless noted
[4] = tested on: U251 CNS; settings: 10 µM unless noted
[5] = tested on: PC-3 prostate; settings: 10 µM unless noted
[6] = tested on: SK-MEL-5 melanoma; settings: 10 µM unless noted
[7] = tested on: UACC-62 melanoma; settings: 10 µM unless noted
[8] = tested on: LOX IMVI melanoma; settings: 10 µM unless noted
[9] = tested on: SK-MEL-2 melanoma; settings: 10 µM unless noted
[10] = tested on: SK-MEL-28 melanoma; settings: 10 µM

Measured: growth

Cc1ccc(NC2=CC(=O)C(=O)c3ccccc32)c(C)c1
active: [6] -97.3% | [7] -59.5% | [8] -23.2%
inactive: [1] 48.4% | [2] 35.2% | [3] 28.1% | [4] 33.3% | [5] 35.4% | [9] 76.6%

CCc1ccc(CNCC(O)c2ccccc2)cc1 (centres undefined)
inactive: [1] 28.7% | [2] 61.8% | [3] 79.7% | [4] 60% | [5] 52.7% | [6] 68.6% | [7] 84.5% | [8] 68.7% | [10] 74.7% | [9] 90.9%

NS(=O)(=O)c1ccc(CCN=C=S)cc1
inactive: [1] 14.7% | [2] 29.1% | [3] 73.5% | [4] 27.6% | [5] 47% | [6] 74.7% | [7] 68.5% | [10] 55% | [9] 63%
active: [8] -27.9%

O=S1(=O)N(Cc2ccccc2)[C@@H](Cc2ccccc2)[C@H](O)[C@H](O)[C@H](Cc2ccccc2)N1Cc1ccccc1
active: [1] 6.95% | [4] 4.33% | [5] 4.89% | [6] -1.02% | [7] 5.81% | [8] -11.3% | [9] -5.68%
inactive: [2] 13.3% | [3] 17%

NC1C(N)C(N)C1N (centres undefined)
inactive: [1] 106% | [2] 71.8% | [3] 94.3% | [4] 101% | [5] 96.1% | [6] 113% | [7] 99.1% | [8] 95.1% | [9] 92%

COc1cc(C(=O)Nc2ccc(-c3nc4ccccc4[nH]3)cc2)cc(OC)c1OC
inactive: [1] 14.8% | [2] 42.9% | [3] 53.8% | [4] 25% | [5] 52.5% | [6] 65.7% | [7] 47.2% | [8] 36% | [10] 50% | [9] 105%

COC(=O)c1c2c(c(C)[n+]([O-])c1C)C(=O)C=C(NCc1ccc(F)c(F)c1)C2=O
active: [1] 1.02% | [2] -96.7% | [3] -67.2% | [4] -31.9% | [5] 3.37% | [6] -100% | [7] -83.9% | [8] -72.7% | [10] -19.3% | [9] -50.1%

NCCOc1ccccc1/C=C1\c2ccccc2-c2ccc([N+](=O)[O-])cc21
inactive: [3] 10.6% | [5] 36.8% | [6] 30.1% | [7] 20.7% | [10] 48% | [9] 78.3%
active: [1] -59.7% | [2] -5.59% | [4] -74.1% | [8] -93.8%

O=C(Nc1ccc(-c2nc3ccc(NC(=O)c4ccc(Cl)cc4)cc3[nH]2)cc1)c1ccc(Cl)cc1
active: [1] -58.1% | [2] -31.6% | [4] 2.01% | [6] 9.75% | [7] 0.642% | [8] -49.6% | [10] 7.47% | [9] -33.9%
inactive: [3] 35.2% | [5] 38.3%

CCOc1c(Br)cc(C2C(C(=O)OC)=CN(C)C=C2C(=O)OC)cc1OC
inactive: [2] 47.3% | [3] 89% | [4] 51% | [5] 60.7% | [6] 19.6% | [7] 71.3% | [8] 54.9% | [9] 65.7%
active: [1] 6.47%

O=C(NCc1ccco1)C1CN(c2ccc(Cl)cc2)N(c2ccc(Cl)cc2)C1=O (centres undefined)
inactive: [1] 16.4% | [2] 16.8% | [3] 54.4% | [4] 33.9% | [5] 27% | [6] 41.8% | [7] 24.4% | [8] 45.9% | [10] 66.2% | [9] 49.2%

COc1cc(-c2c3c(cn2S(=O)(=O)c2ccccc2)-c2nc(N)sc2CC3)cc(OC)c1OC
inactive: [2] 12.1% | [3] 29% | [4] 25.8% | [5] 41.8% | [6] 14.1% | [7] 51.1% | [8] 38.4% | [10] 68.6% | [9] 54.3%
active: [1] 9%

O=C(NC1CCN(Cc2ccccc2)CC1)c1cc2nc(-c3ccc(Cl)s3)cc(C(F)(F)F)n2n1
inactive: [2] 35.6% | [3] 101% | [5] 72.2% | [6] 89.1% | [7] 97.3% | [8] 45.2%
active: [1] -84.3% | [4] -86.9% | [10] -97.4% | [9] -62.8%

CN(CCc1ccccc1)C(=S)N(C(=O)c1ccc([N+](=O)[O-])cc1)c1ccc(Cl)cc1
inactive: [1] 92.7% | [2] 97.2% | [3] 101% | [4] 90.4% | [5] 77.5% | [6] 98.3% | [7] 92% | [8] 61.3% | [10] 95.2% | [9] 87.9%

O=C1c2cc(Br)ccc2Oc2cc([N+](=O)[O-])ccc2N1c1ccc(I)cc1F
inactive: [1] 99.6% | [2] 89.5% | [3] 94% | [4] 94.4% | [5] 103% | [6] 99.2% | [7] 87.2% | [8] 93.5% | [10] 113% | [9] 101%

COc1ccc(C2C3=C(COC3=O)N(CCO)c3cc4c(cc32)CCC4)cc1 (centres undefined)
inactive: [1] 15.4% | [2] 42.4% | [3] 62.2% | [4] 42% | [5] 54.6% | [6] 35.7% | [7] 48.3% | [8] 51% | [9] 77.9%

O=C(c1nc2ccccc2[nH]1)C1[C@@H](c2cccc(O)c2)C2CC3CCCCC3N2[C@@]12C(=O)Nc1cc(Cl)ccc12 (some centres undefined)
inactive: [1] 50.6% | [2] 27.2% | [3] 42.4% | [4] 37.7% | [5] 24% | [6] 37.2% | [7] 47.6% | [8] 22.3% | [10] 45% | [9] 60.2%

COc1cc(/C(C#N)=C/c2nc3c(N4CCOCC4)nc(Cl)nc3n2C)cc(OC)c1OC
inactive: [3] 17.7% | [5] 10.6% | [10] 46% | [9] 57.3%
active: [1] 9.95% | [2] -9.92% | [4] 8.74% | [6] -38.3% | [7] 2.78% | [8] 8.21%

O=C1c2ccc3c4c(ccc(c24)C(=O)N1CCCCO)C(=O)N(CCCCO)C3=O
inactive: [1] 10.9% | [2] 54.2% | [3] 91.4% | [4] 72.3% | [5] 63% | [6] 78.4% | [7] 79.6% | [8] 59.9% | [10] 15.6% | [9] 58.1%

COc1cc(/C=C2\CN(C)C/C(=C\c3cc(CN4CCCC4)c(O)c(OC)c3)C2=O)cc(CN2CCCC2)c1O
inactive: [1] 25.6% | [2] 75.3% | [3] 74.7% | [4] 25.8% | [5] 76.8% | [6] 89.3% | [7] 81.7% | [8] 26.3% | [10] 90.7% | [9] 92.1%

NNC(=O)CNC(=O)Nc1n[nH]c(=S)s1
inactive: [1] 95.9% | [2] 92.1% | [3] 106% | [4] 105% | [5] 95.9% | [6] 105% | [7] 104% | [8] 98.1% | [10] 106% | [9] 97.7%

CCC1=C[C@]2(C3CC(=O)N(c4ccccc4)C3=O)CC(C(C)(C)C)C[C@@H]2[C@@H]2C(=O)N(c3ccccc3)C(=O)[C@H]12 (some centres undefined)
inactive: [1] 74.3% | [2] 66.3% | [3] 86.2% | [4] 79.1% | [5] 56.7% | [6] 92.1% | [7] 71.9% | [8] 93.1% | [10] 92.6% | [9] 82.8%

CCN(CCO)CCNc1ccc(C)c2sc3cc(Cl)ccc3c(=O)c12
active: [1] -77.3% | [4] -32.1% | [6] -94.3% | [7] -53.1% | [8] -94.8% | [10] -61.7%
inactive: [2] 62.5% | [3] 44.5% | [5] 21.8% | [9] 94.4%

CC(C)C[C@H](C(=O)N[C@@H](C)C(N)=O)N1CC=CCN(O)S1(=O)=O
inactive: [1] 93.1% [5 µM] | [2] 87.4% [5 µM] | [3] 86.2% [5 µM] | [4] 107% [5 µM] | [5] 100% [5 µM] | [6] 106% [5 µM] | [7] 108% [5 µM] | [8] 95.6% [5 µM] | [9] 103% [5 µM]

O=c1oc2ccc(Cl)cc2c(=O)n1-c1ccc(Cl)cc1F
inactive: [3] 18.4%
active: [1] 7.06% | [2] -25.3% | [4] -4.3% | [5] 2.03% | [6] -87% | [7] -10.7% | [8] 3.62% | [10] 0.566% | [9] -31%

CCOC(=O)c1c2c(c(C)n1Cc1ccc(OC)cc1)-c1oncc1CC2
inactive: [1] 89.1% | [2] 72.9% | [3] 81.8% | [4] 86.3% | [5] 99.6% | [6] 98.1% | [7] 110% | [8] 76.6% | [10] 138% | [9] 120%

CCCC(=O)CC(C)=O.CCCC(=O)CC(C)=O.[Cu]
inactive: [1] 94.9% | [2] 116% | [3] 110% | [4] 99.9% | [5] 76.3% | [6] 103% | [7] 105% | [8] 86.5% | [10] 106% | [9] 113%

— PubChem BioAssay (NCI)
